According to ChEMBL document CHEMBL1961873, “Compounds: GSK PKIS; Assays: Nanosyn kinase panel” (2012):

Columns and labels:
[1] = biological target: Serine/threonine-protein kinase PAK 6 (Homo sapiens) (UniProt Q9NQU5); details: at 1 µM;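 note: values are mean percent inhibition of PAK6 kinase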
[2] = test system: Tyrosine-protein kinase ABL1 (Homo sapiens), P00519 [E255K]; details: at 0.1 µM
[3] = test system: Tyrosine-protein kinase ABL1 (Homo sapiens), P00519 [E255K]; details: at 1 µM
[4] = test system: Tyrosine-protein kinase ABL1 (Homo sapiens), P00519 [H396P]; details: at 0.1 µM
[5] = test system: Tyrosine-protein kinase ABL1 (Homo sapiens), P00519 [H396P]; details: at 1 µM
[6] = test system: Tyrosine-protein kinase ABL1 (Homo sapiens), P00519 [M351T]; details: at 0.1 µM
[7] = test system: Tyrosine-protein kinase ABL1 (Homo sapiens), P00519 [M351T]; details: at 1 µM
[8] = test system: Tyrosine-protein kinase ABL1 (Homo sapiens), P00519 [Q252H]; details: at 0.1 µM
[9] = test system: Tyrosine-protein kinase ABL1 (Homo sapiens), P00519 [Q252H]; details: at 1 µM
[10] = test system: Tyrosine-protein kinase ABL1 (Homo sapiens), P00519 [T315I]; details: at 0.1 µM
[11] = test system: Tyrosine-protein kinase ABL1 (Homo sapiens), P00519 [T315I]; details: at 1 µM
[12] = test system: Tyrosine-protein kinase ABL1 (Homo sapiens), P00519 [Y253F]; details: at 0.1 µM
[13] = test system: Tyrosine-protein kinase ABL1 (Homo sapiens), P00519 [Y253F]; details: at 1 µM
[14] = biological target: Tyrosine-protein kinase ABL1 (Homo sapiens) (UniProt P00519); details: at 0.1 µM
[15] = biological target: Tyrosine-protein kinase ABL1 (Homo sapiens) (UniProt P00519); details: at 1 µM
[16] = biological target: ALK tyrosine kinase receptor (Homo sapiens) (UniProt Q9UM73); details: at 0.1 µM
ALK tyrosine kinase receptor (Homo sapiens), sequence (Q9UM73 19-1620 limits assumed): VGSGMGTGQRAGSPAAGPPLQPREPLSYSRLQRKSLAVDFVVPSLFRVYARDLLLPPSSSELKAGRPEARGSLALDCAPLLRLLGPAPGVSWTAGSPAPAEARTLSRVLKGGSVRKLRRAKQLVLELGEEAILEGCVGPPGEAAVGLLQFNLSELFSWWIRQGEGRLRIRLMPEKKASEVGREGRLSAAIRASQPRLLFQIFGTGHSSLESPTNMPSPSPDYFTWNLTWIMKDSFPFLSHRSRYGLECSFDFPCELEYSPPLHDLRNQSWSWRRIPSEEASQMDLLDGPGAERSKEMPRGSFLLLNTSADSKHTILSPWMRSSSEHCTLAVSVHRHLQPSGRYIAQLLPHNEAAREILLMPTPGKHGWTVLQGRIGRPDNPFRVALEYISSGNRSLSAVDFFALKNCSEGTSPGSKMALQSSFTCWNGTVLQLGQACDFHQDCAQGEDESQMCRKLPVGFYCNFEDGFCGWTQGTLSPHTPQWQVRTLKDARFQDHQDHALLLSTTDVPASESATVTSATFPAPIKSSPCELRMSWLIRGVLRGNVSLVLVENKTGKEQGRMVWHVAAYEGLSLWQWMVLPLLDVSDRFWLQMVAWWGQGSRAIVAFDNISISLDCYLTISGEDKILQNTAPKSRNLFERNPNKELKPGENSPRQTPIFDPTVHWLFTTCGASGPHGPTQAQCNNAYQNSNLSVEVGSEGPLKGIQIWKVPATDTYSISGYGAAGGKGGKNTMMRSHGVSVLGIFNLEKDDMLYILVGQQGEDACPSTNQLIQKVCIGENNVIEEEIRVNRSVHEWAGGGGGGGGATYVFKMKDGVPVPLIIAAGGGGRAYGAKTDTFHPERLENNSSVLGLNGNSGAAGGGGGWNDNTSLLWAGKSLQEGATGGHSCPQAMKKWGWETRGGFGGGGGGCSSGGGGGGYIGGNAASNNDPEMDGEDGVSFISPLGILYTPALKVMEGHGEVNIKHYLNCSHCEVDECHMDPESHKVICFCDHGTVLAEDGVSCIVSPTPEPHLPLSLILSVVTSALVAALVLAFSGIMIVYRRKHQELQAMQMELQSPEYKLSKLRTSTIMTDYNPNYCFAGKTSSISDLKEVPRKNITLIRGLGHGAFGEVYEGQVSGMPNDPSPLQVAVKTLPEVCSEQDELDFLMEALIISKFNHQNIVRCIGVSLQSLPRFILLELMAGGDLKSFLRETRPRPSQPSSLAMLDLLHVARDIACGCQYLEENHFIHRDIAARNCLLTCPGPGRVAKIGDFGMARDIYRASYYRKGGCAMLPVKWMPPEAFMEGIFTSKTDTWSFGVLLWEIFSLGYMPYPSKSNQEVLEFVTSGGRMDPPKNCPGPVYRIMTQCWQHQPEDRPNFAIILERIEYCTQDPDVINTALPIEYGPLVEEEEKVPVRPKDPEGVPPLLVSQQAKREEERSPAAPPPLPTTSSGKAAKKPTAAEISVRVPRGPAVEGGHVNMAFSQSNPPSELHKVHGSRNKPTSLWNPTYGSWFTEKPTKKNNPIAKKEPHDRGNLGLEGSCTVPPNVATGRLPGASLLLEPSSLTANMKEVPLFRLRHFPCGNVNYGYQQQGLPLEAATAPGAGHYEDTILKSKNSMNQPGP

[17] = biological target: ALK tyrosine kinase receptor (Homo sapiens) (UniProt Q9UM73); details: at 1 µM
[18] = biological target: Tyrosine-protein kinase ABL2 (Homo sapiens) (UniProt P42684); details: at 0.1 µM
Tyrosine-protein kinase ABL2 (Homo sapiens), sequence (P42684 whole entry): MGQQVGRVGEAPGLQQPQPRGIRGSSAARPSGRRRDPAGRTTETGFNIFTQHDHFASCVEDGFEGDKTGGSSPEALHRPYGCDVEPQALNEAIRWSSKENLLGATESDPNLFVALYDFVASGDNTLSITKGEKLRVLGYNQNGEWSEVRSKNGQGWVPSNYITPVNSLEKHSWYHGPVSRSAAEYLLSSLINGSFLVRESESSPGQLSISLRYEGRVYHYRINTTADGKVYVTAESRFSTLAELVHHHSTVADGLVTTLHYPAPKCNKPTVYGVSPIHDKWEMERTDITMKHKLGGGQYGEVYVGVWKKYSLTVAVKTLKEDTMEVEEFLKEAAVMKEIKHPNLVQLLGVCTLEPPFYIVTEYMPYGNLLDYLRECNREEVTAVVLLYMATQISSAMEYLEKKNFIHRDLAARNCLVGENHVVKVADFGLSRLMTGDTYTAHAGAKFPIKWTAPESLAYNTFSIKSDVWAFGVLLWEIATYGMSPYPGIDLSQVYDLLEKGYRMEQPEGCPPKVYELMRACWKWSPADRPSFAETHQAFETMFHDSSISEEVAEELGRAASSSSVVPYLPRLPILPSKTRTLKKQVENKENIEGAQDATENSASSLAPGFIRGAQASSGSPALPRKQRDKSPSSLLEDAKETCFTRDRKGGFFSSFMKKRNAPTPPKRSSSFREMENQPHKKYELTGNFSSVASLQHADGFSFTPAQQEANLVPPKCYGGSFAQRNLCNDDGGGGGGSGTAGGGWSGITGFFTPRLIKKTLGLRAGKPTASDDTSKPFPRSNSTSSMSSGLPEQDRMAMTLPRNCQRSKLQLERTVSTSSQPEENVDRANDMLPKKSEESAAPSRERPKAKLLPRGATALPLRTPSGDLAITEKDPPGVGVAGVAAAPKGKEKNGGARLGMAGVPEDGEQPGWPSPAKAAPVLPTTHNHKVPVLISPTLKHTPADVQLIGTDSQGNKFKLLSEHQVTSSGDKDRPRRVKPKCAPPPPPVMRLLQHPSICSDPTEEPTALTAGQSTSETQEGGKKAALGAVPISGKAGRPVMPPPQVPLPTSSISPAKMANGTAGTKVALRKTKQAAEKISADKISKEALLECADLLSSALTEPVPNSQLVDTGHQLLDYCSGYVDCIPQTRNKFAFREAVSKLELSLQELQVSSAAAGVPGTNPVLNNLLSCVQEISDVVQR

[19] = biological target: Tyrosine-protein kinase ABL2 (Homo sapiens) (UniProt P42684); details: at 1 µM
[20] = biological target: Tyrosine-protein kinase receptor UFO (Homo sapiens) (UniProt P30530); details: at 0.1 µM;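 note: values are mean percent inhibition of AXL from the GSK PKIS screen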
Tyrosine-protein kinase receptor UFO (Homo sapiens), sequence (P30530 whole entry): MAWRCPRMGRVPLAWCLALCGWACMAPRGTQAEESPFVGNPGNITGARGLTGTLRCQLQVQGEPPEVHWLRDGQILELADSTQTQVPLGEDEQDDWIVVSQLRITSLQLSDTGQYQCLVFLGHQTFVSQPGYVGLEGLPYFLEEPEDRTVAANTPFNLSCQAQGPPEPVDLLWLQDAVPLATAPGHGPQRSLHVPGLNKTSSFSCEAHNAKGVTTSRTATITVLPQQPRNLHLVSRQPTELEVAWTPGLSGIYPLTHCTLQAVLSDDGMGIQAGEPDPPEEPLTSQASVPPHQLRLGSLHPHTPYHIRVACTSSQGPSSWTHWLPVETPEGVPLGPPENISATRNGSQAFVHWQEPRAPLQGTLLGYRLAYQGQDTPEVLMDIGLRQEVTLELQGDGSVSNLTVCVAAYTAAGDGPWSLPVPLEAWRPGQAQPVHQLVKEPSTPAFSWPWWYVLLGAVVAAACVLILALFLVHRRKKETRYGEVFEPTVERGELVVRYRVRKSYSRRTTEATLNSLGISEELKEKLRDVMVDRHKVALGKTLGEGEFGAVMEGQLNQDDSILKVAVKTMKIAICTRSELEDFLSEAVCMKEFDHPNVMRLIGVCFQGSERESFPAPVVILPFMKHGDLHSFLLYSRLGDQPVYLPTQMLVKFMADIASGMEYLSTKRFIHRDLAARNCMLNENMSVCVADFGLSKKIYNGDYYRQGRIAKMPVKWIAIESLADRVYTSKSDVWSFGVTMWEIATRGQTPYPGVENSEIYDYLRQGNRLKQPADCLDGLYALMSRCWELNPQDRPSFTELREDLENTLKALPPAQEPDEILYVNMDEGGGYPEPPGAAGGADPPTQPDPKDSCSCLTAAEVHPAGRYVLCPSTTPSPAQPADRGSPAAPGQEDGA

Serine/threonine-protein kinase PAK 6 (Homo sapiens), sequence (Q9NQU5 whole entry, looked up): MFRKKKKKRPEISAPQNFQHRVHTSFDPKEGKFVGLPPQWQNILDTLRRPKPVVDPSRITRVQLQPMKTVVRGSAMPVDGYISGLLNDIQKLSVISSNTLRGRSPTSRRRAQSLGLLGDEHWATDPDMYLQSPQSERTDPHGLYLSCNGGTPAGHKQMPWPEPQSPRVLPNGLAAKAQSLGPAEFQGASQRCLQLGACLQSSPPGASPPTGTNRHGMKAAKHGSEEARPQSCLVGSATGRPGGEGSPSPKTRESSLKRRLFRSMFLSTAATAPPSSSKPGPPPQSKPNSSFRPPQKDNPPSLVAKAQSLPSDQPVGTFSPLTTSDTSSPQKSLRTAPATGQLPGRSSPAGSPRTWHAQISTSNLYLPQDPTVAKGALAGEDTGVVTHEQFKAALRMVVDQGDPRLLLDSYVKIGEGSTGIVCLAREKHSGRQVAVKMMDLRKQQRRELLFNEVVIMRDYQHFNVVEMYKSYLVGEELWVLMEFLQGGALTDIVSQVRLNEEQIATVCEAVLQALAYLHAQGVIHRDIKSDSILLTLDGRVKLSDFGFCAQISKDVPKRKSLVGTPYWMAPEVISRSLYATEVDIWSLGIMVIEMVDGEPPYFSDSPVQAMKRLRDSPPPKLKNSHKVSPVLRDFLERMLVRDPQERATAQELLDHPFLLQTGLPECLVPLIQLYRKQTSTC

CCn1c(-c2nonc2N)nc2c(C#CCN)ncc(OCCCN)c21
inhibition [1]: 2.6%
inhibition [2]: -4.53%
inhibition [3]: -4.45%
inhibition [4]: -4.29%
inhibition [5]: -0.59%
inhibition [6]: -1.57%
inhibition [7]: 1.28%
inhibition [8]: -2.52%
inhibition [9]: 0.94%
inhibition [10]: -2.53%
inhibition [11]: 1.94%
inhibition [12]: -2.47%
inhibition [13]: -2.94%
inhibition [14]: 1.03%
inhibition [15]: 2.03%
inhibition [16]: -6.6%
inhibition [17]: -0.9%
inhibition [18]: -2.47%
inhibition [19]: -0.76%
inhibition [20]: 7.73%

CCn1c(-c2nonc2N)nc2c(C#CC(C)(C)O)ncc(OC[C@@H]3CCCN3)c21
inhibition [1]: 58.4%
inhibition [2]: -0.36%
inhibition [3]: -0.79%
inhibition [4]: 1.51%
inhibition [5]: 6.5%
inhibition [6]: -0.07%
inhibition [7]: 1.33%
inhibition [8]: 1.26%
inhibition [9]: -0.4%
inhibition [10]: 0.19%
inhibition [11]: 0.65%
inhibition [12]: 0.65%
inhibition [13]: -0.13%
inhibition [14]: 1.81%
inhibition [15]: -0.45%
inhibition [16]: -0.46%
inhibition [17]: 1.45%
inhibition [18]: 1.42%
inhibition [19]: 2.28%
inhibition [20]: 0.65%

COc1cc(C=NNc2ncnc3c2cnn3Cc2ccccc2)ccc1O
inhibition [1]: -8.83%
inhibition [2]: 32.5%
inhibition [3]: 82.7%
inhibition [4]: 52.3%
inhibition [5]: 90%
inhibition [6]: 54.1%
inhibition [7]: 89.2%
inhibition [8]: 57.7%
inhibition [9]: 92.2%
inhibition [10]: 12.6%
inhibition [11]: 61.6%
inhibition [12]: 52.2%
inhibition [13]: 90.8%
inhibition [14]: 40.6%
inhibition [15]: 71.9%
inhibition [16]: -4.96%
inhibition [17]: -2.43%
inhibition [18]: 20.3%
inhibition [19]: 49.2%
inhibition [20]: 5.07%

CCn1c(-c2nonc2N)nc2c(C#CC(C)(C)O)nc(O[C@@H](CN)c3ccccc3)cc21
inhibition [1]: 67.6%
inhibition [2]: -0.39%
inhibition [3]: -0.58%
inhibition [4]: -0.59%
inhibition [5]: -0.29%
inhibition [6]: 0.75%
inhibition [7]: 5.14%
inhibition [8]: -0.46%
inhibition [9]: 0.03%
inhibition [10]: 1.03%
inhibition [11]: 4.28%
inhibition [12]: -0.01%
inhibition [13]: 0.57%
inhibition [14]: 0.27%
inhibition [15]: 5.55%
inhibition [16]: 0.41%
inhibition [17]: 19.6%
inhibition [18]: 1.15%
inhibition [19]: 6.91%
inhibition [20]: 1.96%

COc1cccc(-n2ncc3c(N/N=C/c4ccncc4)ncnc32)c1
inhibition [1]: -8.53%
inhibition [2]: 77%
inhibition [3]: 93.9%
inhibition [4]: 82.9%
inhibition [5]: 94.9%
inhibition [6]: 82.3%
inhibition [7]: 94%
inhibition [8]: 87.2%
inhibition [9]: 95.7%
inhibition [10]: 42.4%
inhibition [11]: 85.2%
inhibition [12]: 84.5%
inhibition [13]: 94.9%
inhibition [14]: 69.3%
inhibition [15]: 89%
inhibition [16]: 3.94%
inhibition [17]: 7.96%
inhibition [18]: 47.8%
inhibition [19]: 82.8%
inhibition [20]: -5.41%

COc1cc2c(cc1Nc1nc(Nc3ccsc3C(N)=O)c3cc[nH]c3n1)N(C(=O)CN(C)C)CCC2
inhibition [1]: 5.48%
inhibition [4]: -3.59%
inhibition [5]: -0.29%
inhibition [6]: 1.67%
inhibition [7]: 3.14%
inhibition [8]: 1.29%
inhibition [9]: 3.2%
inhibition [10]: 0.06%
inhibition [11]: 2.06%
inhibition [12]: 1.77%
inhibition [13]: 5.17%
inhibition [14]: 1.69%
inhibition [15]: 3.88%
inhibition [16]: 83.9%
inhibition [17]: 85.4%
inhibition [18]: 5.49%
inhibition [19]: 8.21%
inhibition [20]: 22.9%

Cc1cc(-c2ccco2)cc(C)c1/C=C/c1cncc(-c2nn[nH]n2)c1
inhibition [1]: 3.04%
inhibition [2]: 0.2%
inhibition [3]: 2.01%
inhibition [4]: 1.54%
inhibition [5]: 4.02%
inhibition [6]: 3.02%
inhibition [7]: 4.16%
inhibition [8]: 1.99%
inhibition [9]: 4.16%
inhibition [10]: 0.41%
inhibition [11]: 2.45%
inhibition [12]: 1.92%
inhibition [13]: 4.15%
inhibition [14]: 2.83%
inhibition [15]: 4.58%
inhibition [16]: 2.41%
inhibition [17]: 2.74%
inhibition [18]: 2.77%
inhibition [19]: 8.69%
inhibition [20]: 0.06%

NC(=O)c1sc(-n2cnc3cc(C(F)(F)F)ccc32)cc1OCc1ccccc1Br
inhibition [1]: 0.31%
inhibition [2]: 2.61%
inhibition [3]: 3.23%
inhibition [4]: 3.11%
inhibition [5]: 3.6%
inhibition [6]: 2.27%
inhibition [7]: 2.72%
inhibition [8]: 1.81%
inhibition [9]: 2.64%
inhibition [10]: 1.04%
inhibition [11]: 1.66%
inhibition [12]: 4.14%
inhibition [13]: 4.68%
inhibition [14]: 3.16%
inhibition [15]: 3.85%
inhibition [16]: 1.22%
inhibition [17]: 1.22%
inhibition [18]: 2.86%
inhibition [19]: 4.58%
inhibition [20]: -0.22%

Fc1ccc(-c2ncn(C3CCNCC3)c2-c2ccnc(Oc3ccccc3)n2)cc1
inhibition [1]: -6.64%
inhibition [2]: -0.56%
inhibition [3]: 1.05%
inhibition [4]: 2.03%
inhibition [5]: 1.85%
inhibition [6]: -0.31%
inhibition [7]: -0.15%
inhibition [8]: 1.55%
inhibition [9]: 2.19%
inhibition [10]: -0.76%
inhibition [11]: -0.9%
inhibition [12]: 1.35%
inhibition [13]: 2.58%
inhibition [14]: -2.46%
inhibition [15]: -4.75%
inhibition [16]: -2.73%
inhibition [17]: -0.15%
inhibition [18]: -2.93%
inhibition [19]: -3.16%
inhibition [20]: -4.72%

NS(=O)(=O)c1ccc(N/C=C2\C(=O)Nc3ccc4ncsc4c32)cc1
inhibition [1]: -3.07%
inhibition [2]: 3.53%
inhibition [3]: 21.2%
inhibition [4]: 7.89%
inhibition [5]: 31.5%
inhibition [6]: 5.55%
inhibition [7]: 30.6%
inhibition [8]: 9.38%
inhibition [9]: 38.7%
inhibition [10]: 6.29%
inhibition [11]: 41.1%
inhibition [12]: 5.62%
inhibition [13]: 32.9%
inhibition [14]: 8.9%
inhibition [15]: 32.9%
inhibition [16]: 4.55%
inhibition [17]: 15.1%
inhibition [18]: 5.92%
inhibition [19]: 21.8%
inhibition [20]: -3.83%

COc1cccc(COc2cc(-n3cnc4ccccc43)sc2C(N)=O)c1
inhibition [1]: -1.23%
inhibition [2]: -0.78%
inhibition [3]: -0.15%
inhibition [4]: -1.23%
inhibition [5]: 3.19%
inhibition [6]: -1.62%
inhibition [7]: 2.97%
inhibition [8]: -0.55%
inhibition [9]: 3.14%
inhibition [10]: -1.92%
inhibition [11]: 0.66%
inhibition [12]: -1.91%
inhibition [13]: 2.67%
inhibition [14]: -2.41%
inhibition [15]: 0.81%
inhibition [16]: -0.33%
inhibition [17]: 2.9%
inhibition [18]: -0.24%
inhibition [19]: 0.86%
inhibition [20]: 0.14%

CCn1c(-c2nonc2N)nc2c(C#CC(C)(C)O)ncc(OCC3CCNCC3)c21
inhibition [1]: 69.3%
inhibition [2]: -0.11%
inhibition [3]: 4.95%
inhibition [4]: 1.89%
inhibition [5]: 4.52%
inhibition [6]: -1.14%
inhibition [7]: 5.41%
inhibition [8]: 1.06%
inhibition [9]: 3.85%
inhibition [10]: 0.9%
inhibition [11]: 4.1%
inhibition [12]: 2.44%
inhibition [13]: 5.73%
inhibition [14]: -2.19%
inhibition [15]: 2.09%
inhibition [16]: -2.65%
inhibition [17]: 0.19%
inhibition [18]: -1.08%
inhibition [19]: -2.22%
inhibition [20]: -2.5%

Nc1nonc1-c1nc2cnccc2n1C1CCCCC1
inhibition [1]: -4.16%
inhibition [2]: -1.63%
inhibition [3]: -0.67%
inhibition [4]: -1.2%
inhibition [5]: -0.69%
inhibition [6]: 1.15%
inhibition [7]: 3.69%
inhibition [8]: -2.14%
inhibition [9]: 1.64%
inhibition [10]: -1.05%
inhibition [11]: -0.01%
inhibition [12]: -0.51%
inhibition [13]: 2.63%
inhibition [14]: -0.08%
inhibition [15]: 7.12%
inhibition [16]: -2.37%
inhibition [17]: 2.16%
inhibition [18]: 1.35%
inhibition [19]: 3.74%
inhibition [20]: 4.13%

NS(=O)(=O)c1ccc(-c2ccc3c(NC(=O)C4CC4)n[nH]c3c2)cc1
inhibition [1]: 9.03%
inhibition [2]: 2.79%
inhibition [3]: 7.46%
inhibition [4]: 4.05%
inhibition [5]: 17.1%
inhibition [6]: 3.23%
inhibition [7]: 16.9%
inhibition [8]: 6.44%
inhibition [9]: 8.2%
inhibition [10]: 5.41%
inhibition [11]: 15.1%
inhibition [12]: 4.41%
inhibition [13]: 8.81%
inhibition [14]: 8.32%
inhibition [15]: 14.2%
inhibition [16]: 2.73%
inhibition [17]: 3.11%
inhibition [18]: 6.43%
inhibition [19]: 7.09%
inhibition [20]: -4.27%
